Assay results from ChEMBL document CHEMBL1961873, “Compounds: GSK PKIS; Assays: Nanosyn kinase panel” (2012).

Assays:
[1] = target: MAP/microtubule affinity-regulating kinase 3 (Homo sapiens) (UniProt P27448); conditions: at 1 µM;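 also: reported values are averaged percent inhibition of MARK3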
[2] = target: T1, MAP/microtubule affinity-regulating kinase 4 (Homo sapiens) (UniProt Q96L34); conditions: at 0.1 µM
T1 sequence (whole entry): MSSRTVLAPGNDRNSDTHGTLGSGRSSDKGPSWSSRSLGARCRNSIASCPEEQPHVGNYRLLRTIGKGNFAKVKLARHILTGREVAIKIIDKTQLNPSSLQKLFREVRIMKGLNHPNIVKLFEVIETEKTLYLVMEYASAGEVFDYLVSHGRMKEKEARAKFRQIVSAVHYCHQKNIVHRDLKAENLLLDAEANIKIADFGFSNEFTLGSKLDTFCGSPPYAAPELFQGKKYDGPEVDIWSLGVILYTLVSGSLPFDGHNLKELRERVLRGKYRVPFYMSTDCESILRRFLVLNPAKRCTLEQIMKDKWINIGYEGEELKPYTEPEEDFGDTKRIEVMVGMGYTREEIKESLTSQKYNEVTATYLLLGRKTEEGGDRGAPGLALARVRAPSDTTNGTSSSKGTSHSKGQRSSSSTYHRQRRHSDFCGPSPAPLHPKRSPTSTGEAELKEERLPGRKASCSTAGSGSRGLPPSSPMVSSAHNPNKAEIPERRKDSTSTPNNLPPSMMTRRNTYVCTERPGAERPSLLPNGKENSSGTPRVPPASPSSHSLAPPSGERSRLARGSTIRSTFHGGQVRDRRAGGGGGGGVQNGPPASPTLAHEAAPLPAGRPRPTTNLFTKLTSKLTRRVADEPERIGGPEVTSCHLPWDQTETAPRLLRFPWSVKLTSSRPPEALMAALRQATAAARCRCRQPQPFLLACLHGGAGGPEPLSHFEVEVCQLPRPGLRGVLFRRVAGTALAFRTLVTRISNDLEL

[3] = target: T1, MAP/microtubule affinity-regulating kinase 4 (Homo sapiens); conditions: at 1 µM
[4] = target: Maternal embryonic leucine zipper kinase (Homo sapiens) (UniProt Q14680); conditions: at 0.1 µM
[5] = target: Maternal embryonic leucine zipper kinase (Homo sapiens) (UniProt Q14680); conditions: at 1 µM
[6] = target: MAP kinase-interacting serine/threonine-protein kinase 1 (Homo sapiens) (UniProt Q9BUB5); conditions: at 0.1 µM
[7] = target: MAP kinase-interacting serine/threonine-protein kinase 1 (Homo sapiens) (UniProt Q9BUB5); conditions: at 1 µM
[8] = target: MAP kinase-interacting serine/threonine-protein kinase 2 (Homo sapiens) (UniProt Q9HBH9); conditions: at 0.1 µM
[9] = target: MAP kinase-interacting serine/threonine-protein kinase 2 (Homo sapiens) (UniProt Q9HBH9); conditions: at 1 µM
[10] = target: Serine/threonine-protein kinase MARK2 (Homo sapiens) (UniProt Q7KZI7); conditions: at 0.1 µM;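 also: mean percent inhibition of PAR-1Balpha kinase activity, reported from the GSK PKIS screen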
Serine/threonine-protein kinase MARK2 (Homo sapiens), sequence (Q7KZI7 whole entry): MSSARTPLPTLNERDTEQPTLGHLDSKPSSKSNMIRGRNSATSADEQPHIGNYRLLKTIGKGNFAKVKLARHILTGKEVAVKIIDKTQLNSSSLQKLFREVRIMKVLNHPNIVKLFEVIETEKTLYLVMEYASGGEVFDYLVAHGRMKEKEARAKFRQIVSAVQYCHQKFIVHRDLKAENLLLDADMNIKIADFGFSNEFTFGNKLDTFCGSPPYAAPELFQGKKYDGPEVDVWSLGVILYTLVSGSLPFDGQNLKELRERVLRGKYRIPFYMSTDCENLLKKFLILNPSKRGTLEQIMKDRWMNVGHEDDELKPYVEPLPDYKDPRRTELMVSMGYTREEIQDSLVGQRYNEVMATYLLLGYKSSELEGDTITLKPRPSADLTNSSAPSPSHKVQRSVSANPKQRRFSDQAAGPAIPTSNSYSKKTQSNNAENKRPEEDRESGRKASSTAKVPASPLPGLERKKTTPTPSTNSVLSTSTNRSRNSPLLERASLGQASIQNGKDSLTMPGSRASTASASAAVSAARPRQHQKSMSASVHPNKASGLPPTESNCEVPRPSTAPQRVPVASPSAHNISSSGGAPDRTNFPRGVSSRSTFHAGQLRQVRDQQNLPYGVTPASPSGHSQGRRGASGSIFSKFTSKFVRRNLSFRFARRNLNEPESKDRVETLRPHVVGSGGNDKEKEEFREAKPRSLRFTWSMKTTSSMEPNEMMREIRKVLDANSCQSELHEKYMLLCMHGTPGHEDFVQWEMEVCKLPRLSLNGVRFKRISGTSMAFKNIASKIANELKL

Maternal embryonic leucine zipper kinase (Homo sapiens), sequence (Q14680 whole entry, looked up): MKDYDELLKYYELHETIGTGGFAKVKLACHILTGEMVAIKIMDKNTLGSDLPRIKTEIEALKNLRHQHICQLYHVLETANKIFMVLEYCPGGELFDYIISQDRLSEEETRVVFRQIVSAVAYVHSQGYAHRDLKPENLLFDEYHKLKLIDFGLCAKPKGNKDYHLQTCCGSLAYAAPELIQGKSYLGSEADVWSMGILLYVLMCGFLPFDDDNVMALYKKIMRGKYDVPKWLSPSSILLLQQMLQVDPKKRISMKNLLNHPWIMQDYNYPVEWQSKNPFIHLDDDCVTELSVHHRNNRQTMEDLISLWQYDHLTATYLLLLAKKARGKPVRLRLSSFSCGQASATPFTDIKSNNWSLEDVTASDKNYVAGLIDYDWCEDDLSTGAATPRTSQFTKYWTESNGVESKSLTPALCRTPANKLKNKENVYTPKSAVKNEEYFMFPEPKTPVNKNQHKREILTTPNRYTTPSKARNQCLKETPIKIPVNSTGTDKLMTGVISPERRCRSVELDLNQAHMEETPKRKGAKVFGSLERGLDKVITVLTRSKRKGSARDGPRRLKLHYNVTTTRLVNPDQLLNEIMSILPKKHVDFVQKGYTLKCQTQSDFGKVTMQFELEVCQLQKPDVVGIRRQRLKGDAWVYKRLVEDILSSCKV
MAP kinase-interacting serine/threonine-protein kinase 1 (Homo sapiens), sequence (Q9BUB5 whole entry, looked up): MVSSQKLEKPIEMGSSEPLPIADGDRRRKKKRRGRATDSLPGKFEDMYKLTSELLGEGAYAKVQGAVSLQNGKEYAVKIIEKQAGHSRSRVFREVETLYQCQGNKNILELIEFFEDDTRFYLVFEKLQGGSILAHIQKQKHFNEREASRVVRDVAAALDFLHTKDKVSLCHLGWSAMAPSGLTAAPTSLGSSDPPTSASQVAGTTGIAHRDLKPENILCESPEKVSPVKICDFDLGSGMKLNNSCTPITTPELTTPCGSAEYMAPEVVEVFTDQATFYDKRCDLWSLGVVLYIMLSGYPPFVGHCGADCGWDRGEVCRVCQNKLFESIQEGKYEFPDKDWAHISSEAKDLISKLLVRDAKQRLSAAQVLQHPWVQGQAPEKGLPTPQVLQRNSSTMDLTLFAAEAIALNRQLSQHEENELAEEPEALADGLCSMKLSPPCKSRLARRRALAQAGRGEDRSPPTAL
MAP kinase-interacting serine/threonine-protein kinase 2 (Homo sapiens), sequence (Q9HBH9 whole entry, looked up): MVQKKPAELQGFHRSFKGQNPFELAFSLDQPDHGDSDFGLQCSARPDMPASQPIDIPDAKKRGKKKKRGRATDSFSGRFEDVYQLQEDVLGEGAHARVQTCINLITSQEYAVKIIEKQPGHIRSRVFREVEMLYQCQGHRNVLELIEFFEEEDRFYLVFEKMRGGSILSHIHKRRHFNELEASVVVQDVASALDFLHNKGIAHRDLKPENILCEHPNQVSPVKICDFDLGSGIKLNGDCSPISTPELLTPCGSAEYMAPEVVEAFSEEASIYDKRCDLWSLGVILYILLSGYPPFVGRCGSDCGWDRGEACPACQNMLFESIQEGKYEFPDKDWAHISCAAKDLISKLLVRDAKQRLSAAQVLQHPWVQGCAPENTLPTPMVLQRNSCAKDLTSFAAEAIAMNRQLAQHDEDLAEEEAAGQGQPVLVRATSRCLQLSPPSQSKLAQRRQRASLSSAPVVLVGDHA
MAP/microtubule affinity-regulating kinase 3 (Homo sapiens), sequence (P27448 whole entry, looked up): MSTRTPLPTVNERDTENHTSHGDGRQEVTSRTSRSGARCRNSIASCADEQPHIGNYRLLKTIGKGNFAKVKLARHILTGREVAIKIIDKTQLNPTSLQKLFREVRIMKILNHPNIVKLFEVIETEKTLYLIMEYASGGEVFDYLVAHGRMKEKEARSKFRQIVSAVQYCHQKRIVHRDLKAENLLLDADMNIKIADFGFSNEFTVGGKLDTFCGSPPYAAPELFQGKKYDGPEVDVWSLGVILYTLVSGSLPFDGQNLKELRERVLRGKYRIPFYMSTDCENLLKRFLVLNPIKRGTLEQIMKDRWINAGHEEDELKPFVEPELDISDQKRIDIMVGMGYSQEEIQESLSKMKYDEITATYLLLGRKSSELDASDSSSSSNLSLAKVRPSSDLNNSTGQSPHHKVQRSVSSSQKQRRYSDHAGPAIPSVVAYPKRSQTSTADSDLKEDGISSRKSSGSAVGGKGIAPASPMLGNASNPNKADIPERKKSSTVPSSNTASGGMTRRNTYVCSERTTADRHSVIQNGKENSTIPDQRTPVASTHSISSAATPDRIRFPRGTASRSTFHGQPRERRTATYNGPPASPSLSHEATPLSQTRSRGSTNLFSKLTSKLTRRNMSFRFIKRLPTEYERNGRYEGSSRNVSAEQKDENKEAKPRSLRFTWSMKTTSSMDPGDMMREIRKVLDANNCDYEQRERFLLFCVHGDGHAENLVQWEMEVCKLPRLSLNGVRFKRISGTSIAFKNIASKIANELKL

NC(=O)c1sc(-n2cnc3ccccc32)cc1OCc1ccccc1Br
inhibition [1]: 5.83%
inhibition [2]: 1.43%
inhibition [3]: 5.23%
inhibition [4]: 4.71%
inhibition [5]: 10.1%
inhibition [6]: 2.14%
inhibition [7]: 11.7%
inhibition [8]: 0.25%
inhibition [9]: 4.3%
inhibition [10]: 1.95%

COc1cccc(-n2ncc3c(N/N=C/c4ccc(S(C)(=O)=O)cc4)ncnc32)c1
inhibition [1]: 4.26%
inhibition [2]: 1.03%
inhibition [3]: 3.52%
inhibition [4]: 3.61%
inhibition [5]: 4.85%
inhibition [6]: 23.2%
inhibition [7]: 34.2%
inhibition [8]: 16.7%
inhibition [9]: 23.9%
inhibition [10]: 0.16%

Nc1nccc(-c2c(-c3ccc(F)cc3)nn3cc(C(F)(F)F)ccc23)n1
inhibition [1]: -0.99%
inhibition [2]: -0.15%
inhibition [3]: -0.03%
inhibition [4]: 0.66%
inhibition [5]: -0.87%
inhibition [6]: 1.92%
inhibition [7]: 3.98%
inhibition [8]: 0.49%
inhibition [9]: 2.23%
inhibition [10]: -2.12%

c1ccc(Cc2nc3ccc(Nc4ncnc5ccccc45)cc3[nH]2)cc1
inhibition [1]: 3.72%
inhibition [2]: 0.9%
inhibition [3]: 2.17%
inhibition [4]: 0.16%
inhibition [5]: 7.57%
inhibition [6]: 2.13%
inhibition [7]: 5.06%
inhibition [8]: 1.25%
inhibition [9]: 5.19%
inhibition [10]: 0.28%

Nc1nccc(C#Cc2cncnc2Nc2ccc(OCc3cccc(F)c3)c(Cl)c2)n1
inhibition [1]: 11.2%
inhibition [2]: 3.04%
inhibition [3]: 7.4%
inhibition [4]: 2.92%
inhibition [5]: 5.11%
inhibition [6]: 3.59%
inhibition [7]: 14%
inhibition [8]: 2.98%
inhibition [9]: 8.39%
inhibition [10]: 1.67%

NC(=O)c1cccc(Nc2nccc(Nc3cccc(F)c3)n2)c1
inhibition [1]: 2.35%
inhibition [2]: 0.72%
inhibition [3]: 3.28%
inhibition [4]: -2.04%
inhibition [5]: 2.88%
inhibition [6]: 1.05%
inhibition [7]: 3.91%
inhibition [8]: 0.26%
inhibition [9]: 8.7%
inhibition [10]: -1.24%

COc1cc2ncnc(Nc3ccc4c(cnn4Cc4ccccc4)c3)c2cc1OC
inhibition [1]: 2.6%
inhibition [2]: 1.05%
inhibition [3]: 3.55%
inhibition [4]: 3.54%
inhibition [5]: 8.01%
inhibition [6]: 2.44%
inhibition [7]: 18%
inhibition [8]: 0.99%
inhibition [9]: 17.1%
inhibition [10]: -0.07%

Cc1ccc2c(c1)/C(=N/Nc1ccc(S(N)(=O)=O)cc1)C(=O)N2
inhibition [1]: 3.82%
inhibition [2]: 1.51%
inhibition [3]: 7.46%
inhibition [4]: -0.41%
inhibition [5]: 6.27%
inhibition [6]: 0.02%
inhibition [7]: 0.54%
inhibition [8]: -0.44%
inhibition [9]: 0%
inhibition [10]: -0.42%

NS(=O)(=O)c1ccc(N/N=C2\C(=O)Nc3ccc(Cl)cc32)cc1
inhibition [1]: 13.2%
inhibition [2]: 2.09%
inhibition [3]: 11.2%
inhibition [4]: 3.75%
inhibition [5]: 8.5%
inhibition [6]: 2.08%
inhibition [7]: 10.1%
inhibition [8]: 1.59%
inhibition [9]: 5.65%
inhibition [10]: 0.41%

Nc1nccc(-c2c(-c3ccc(F)cc3)ncn2CCCN2CCOCC2)n1
inhibition [1]: 8.72%
inhibition [2]: 1.4%
inhibition [3]: 1.82%
inhibition [4]: 9.7%
inhibition [5]: 2.83%
inhibition [6]: 2.6%
inhibition [7]: 7.69%
inhibition [8]: 1.53%
inhibition [9]: 0.94%
inhibition [10]: 3.08%

N#Cc1cccc(Nc2nccc(-c3cnn4ncccc34)n2)c1
inhibition [1]: 13.1%
inhibition [2]: 1.74%
inhibition [3]: 9.89%
inhibition [4]: 12.5%
inhibition [5]: 55.9%
inhibition [6]: 6.09%
inhibition [7]: 22.5%
inhibition [8]: 5.65%
inhibition [9]: 33%
inhibition [10]: 1.3%

CN(C)CCCn1c(-c2nonc2N)nc2cnccc21
inhibition [1]: 3.45%
inhibition [2]: 2.41%
inhibition [3]: 3.46%
inhibition [4]: 6.89%
inhibition [5]: 20.1%
inhibition [6]: 1.87%
inhibition [7]: 5.5%
inhibition [8]: 0.54%
inhibition [9]: -0.09%
inhibition [10]: 1.6%

[O-][S+]1CCN(Cc2ccc(-c3ccc4ncnc(Nc5ccc(OCc6ccccc6)c(Cl)c5)c4c3)o2)CC1
inhibition [1]: 2.17%
inhibition [2]: 1.29%
inhibition [3]: 2.1%
inhibition [4]: 2.37%
inhibition [5]: 5.78%
inhibition [6]: 1.69%
inhibition [7]: 5.98%
inhibition [8]: 0.13%
inhibition [9]: 8.54%
inhibition [10]: 0.59%

CN(c1ccc(NC(=O)Nc2ccc(OC(F)(F)F)cc2)cc1)c1ccnc(Nc2cccc(S(N)(=O)=O)c2)n1
inhibition [1]: -0.68%
inhibition [2]: 0.65%
inhibition [3]: 1.56%
inhibition [4]: 0.77%
inhibition [5]: -2.07%
inhibition [6]: 29.2%
inhibition [7]: 73.3%
inhibition [8]: 20.5%
inhibition [9]: 67.3%
inhibition [10]: -1.1%

Cc1ccc(C(=O)NC2CC2)cc1-c1ccc2[nH]ncc2c1
inhibition [1]: 5.49%
inhibition [2]: 1.68%
inhibition [3]: 3.83%
inhibition [4]: -4.14%
inhibition [5]: -5.86%
inhibition [6]: -1.37%
inhibition [7]: -1.19%
inhibition [8]: 0.44%
inhibition [9]: 1.35%
inhibition [10]: 2.15%

COC(=O)Nc1nc2cc(Oc3ccc(NC(=O)Nc4cccc(Br)c4)cc3)ccc2[nH]1
inhibition [1]: 1.7%
inhibition [2]: 0.25%
inhibition [3]: 1.17%
inhibition [4]: 2.93%
inhibition [5]: 4.7%
inhibition [6]: 4.77%
inhibition [7]: 8.85%
inhibition [8]: 1.96%
inhibition [9]: 4.55%
inhibition [10]: -0.39%

Cc1cc(Cl)cc2c1NC(=O)C2=NNc1ccc(S(N)(=O)=O)cc1
inhibition [1]: 1.21%
inhibition [2]: -0.63%
inhibition [3]: -0.34%
inhibition [4]: 0.8%
inhibition [5]: 0.86%
inhibition [6]: 1.47%
inhibition [7]: 6.58%
inhibition [8]: 1.41%
inhibition [9]: 4.45%
inhibition [10]: 0.48%
